Records with an inconclusive call do not appear. Entries that show only a call come without a potency. Active and inactive are the calls of the source. The call rests on the fitted dose curve; in most records, active means well fitted cell-killing curve with a large enough effect in the repeat runs; inconclusive means weak or mixed curves, or effect the other way; inactive means no such curve, though single readings can be large or run the other way.
test: qHTS assay to identify small molecule antagonists of the glucocorticoid receptor (GR) signaling pathway - cell viability counter screen (AID 720693); conditions: GR-bla HeLa viability, CellTiter-Glo luminescence, 18 h, with 5 nM dexamethasone present; series mostly up to 58.5 µM; further: nearly all actives have a fitted effect of over 55% in size
Text: National Center for Advancing Translational Sciences [NCATS]
NIH Chemical Genomics Center [NCGC]
U.S. Environmental Protection Agency [EPA]
National Institutes of Environmental Health Sciences [NIEHS]
National Toxicology Program [NTP]
U.S. Food and Drug Administration [FDA]
The Glucocorticoid receptor (GR) is one of the members of the nuclear receptor family of ligand-dependent transcription factors. GR plays a critical role in carbohydrate, protein and lipid metabolisms and programmed cell death. CellSensor GR-bla HeLa cell line (Invitrogen) contains a beta-lactamase reporter gene under the control of the glucocorticoid response element stably integrated into HeLa cells, a cervical cancer cell line that expresses glucocorticoid receptor. The activation of the reporter gene under culture conditions can be detected by fluorescence intensity. This cell line has been used to screen the Tox21 10K compound library and to identify the compounds that inhibit the GR signaling. The cytotoxicity of the Tox21 compound library against the GR-bla HeLa cell line was tested in parallel by measuring the cell viability using CellTiter-Glo assay in the same wells.
Tox21 Assay Protocol Summary:
The GR-bla HeLa cells were dispensed at 1500 cells/5 ul/well in 1536-well black wall/clear bottom plates using a Multidrop Combi (ThermoFisher Scientific, Waltham, MA) dispenser. After the assay plates were incubated at a 37 C/5% CO2 incubator for 4 hours, 23 nL of compounds dissolved in DMSO, positive controls or DMSO only was transferred to the assay plate by a pintool station (Kalypsys, San Diego, CA), followed by addition of 1 uL of dexamethasone (5 nM, final concentration in the well). The plates were incubated at 37 C for 18 hours. After 1 uL of LiveBLAzerTM B/G FRET substrate was added using a Flying Reagent Dispenser (Aurora Discovery, San Diego, CA), the plates were incubated at room temperature (RT) for 2 hours, and fluorescence intensity was measured by an Envision plate reader (PerkinElmer, Shelton, CT). After measurement of bla assay, 3 ul CellTiter-Glo (Promega, Madison, WI) was added to measure the cytotoxicity and the plates were then incubated at RT for 30 min. The luminescence was measured using a ViewLux (Perkin Elmer) plate reader.

SMILES	Potency
Clc1ccc(C(Cl)(Cl)Cl)cn1	inactive
CN=CNc1ccc(C)cc1C	inactive
O=C(O)C(F)(F)C(F)(F)C(F)(F)C(F)(F)C(F)(F)C(F)(F)F	inactive
BrCC1CO1 (stereo not given)	inactive
O=C(Cl)OCc1ccccc1	inactive
CCOC(=O)Nc1cccc(OC(=O)Nc2ccccc2)c1	inactive
ClCCCCCCCl	inactive
CCCCOC(C)=O	inactive
O=C(Cl)c1ccccc1	inactive
NCC1(CC(=O)O)CCCCC1	inactive
CC(C)(C)C(=O)Cl	inactive
Cn1c(CCCC(=O)O)nc2cc(N(CCCl)CCCl)ccc21	inactive
O=C(O)CBr	inactive
CCC1(c2cccc(O)c2)CCCCN(C)C1 (stereo not given)	inactive
Cc1ccc2cc(C)ccc2c1	inactive
C=CCc1cc(OC)c2c(c1)OCO2	inactive
C=CC1(C)OC(=O)N(c2cc(Cl)cc(Cl)c2)C1=O (stereo not given)	inactive
CCCOC(=O)Cc1ccc(OCC(=O)N(CC)CC)c(OC)c1	inactive
C#CCOC(=O)/C=C(C)/C=C/CC(C)CCCC(C)C (stereo not given)	inactive
C(COCC1CO1)OCC1CO1 (stereo not given)	inactive

SMILES	Potency
BrCCc1ccccc1	inactive
CCCCCCCCBr	inactive
CC(=NC#N)N(C)Cc1ccc(Cl)nc1	inactive
CC[C@H](N)c1ccccc1	inactive
CCN[C@H](C)Cc1cccc(C(F)(F)F)c1	inactive
CC(C)N(Cc1ccccc1)C(=O)C(C)(C)C	inactive
NC1(c2ccccc2)CCCCC1	inactive
CCOC(=O)CC(SP(=S)(OC)OC)C(=O)OCC (stereo not given)	inactive
CCOC(=O)C(Cl)Cc1cc(-n2nc(C)n(C(F)F)c2=O)c(F)cc1Cl (stereo not given)	inactive
CC(C)(N)Cc1ccc(Cl)cc1	inactive
O=[N+]([O-])CCO	inactive
CN(C)C(=O)Oc1cc(OC(=O)N(C)C)cc(C(O)CNC(C)(C)C)c1 (stereo not given)	inactive
CC1N=C(N)OC1c1ccccc1 (stereo not given)	inactive
CCCC[N+](=O)[O-]	inactive
CCN(CCO)CCO	inactive
O=C(NC(=O)c1c(F)cccc1F)Nc1cc(Cl)c(F)c(Cl)c1F	inactive
CCOP(=S)(OCC)SCCl	inactive
CCOC(=O)NC(C)(C)Cc1ccc(Cl)cc1	inactive
CN(C)CCN(C)C	inactive
CCC1(c2ccccc2)C(=O)N(COC)C(=O)N(COC)C1=O	inactive

— PubChem BioAssay (Tox21)
